Screening data as filed in PubChem.
Pf Dd2 growth: blocks in vitro growth of P. falciparum Dd2 | 4.3% of 120,000 active | Potency, µM (doses to about 28.9 µM), for the others: at the highest dose activity, negative = inhibition, hits mostly inhibitors | AID 1347417 | P. falciparum Dd2 growth, SYBR Green, 72 h; active = well fitted inhibition curve with a large enough effect;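 note: plate controls were DMSO vehicle for no effect and reference drug for full effect; nearly all actives have a fitted effect of over 65% in size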
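Infected erythrocytes (Dd2, 0.3% parasitemia, 2.5% hematocrit final) are added to compound in RPMI-1640/Albumax II medium, grown 72 h at 37C in low oxygen, then lysed with saponin/Triton-X containing SYBR Green and read by fluorescence.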
Starred values were filed as active, the others as inactive; [ ] = another dose, or the depositor's remark. The entries come from a sample that favours hits as a whole. Potency is the fitted concentration of half-maximal effect.

`Cc1cc(C)cc(NC2=N[C@H]3[C@@H](O)[C@H](O)C[C@H](C(=O)N4CCC(C(N)=O)CC4)[C@H]3S2)c1` gave Pf Dd2 growth -16%.
Cc1ncc2c(n1)CCCN(CC(=O)N1CCCC1)C2=O was read as Pf Dd2 growth 34%.
O=C(C1CCC1)N1CCN(Cc2ccc(=O)n(CC3CC3)c2)CC1 was read as Pf Dd2 growth -7%.
For Cc1ccc(Cl)cc1N1CCN(C(=O)CCS(=O)(=O)c2cc(Br)cc3c2N(C(=O)C2CC2)CC3)CC1 the results were Pf Dd2 growth 10µM*.
CN(C)c1ccc(CN[C@H]2C[C@H]3C(=O)NC[C@@H](CCC(=O)NC4CC4)N3C2)cc1 was read as Pf Dd2 growth 11%[44.1 µM].
For C[S+](=O)([O-])c1ccc(OCC2CN(Cc3ccccc3)C(=O)c3c(ccnc3-c3ccc(OCC(=O)O)cc3)O2)cc1 (stereo not drawn) the results were Pf Dd2 growth 12%.
For CCn1c(CN2CCCCC2)nc2cc(NC(=O)COc3ccc(C(C)(C)C)cc3)ccc21 the results were Pf Dd2 growth 8.9µM*.
CCOc1ccccc1NC(=O)N1CCCC1c1nc(CCOCC2CCOCC2)no1 (stereo not drawn) was read as Pf Dd2 growth -21%.
c1cn(CC2COCCO2)c(-c2cc3n(n2)CCCNC3)n1 (stereo not drawn) was read as Pf Dd2 growth 3%.
For O=S(=O)(Cc1ccccc1)NC[C@H]1Cn2c(-c3ccc(F)cc3)cnc2CO1 the results were Pf Dd2 growth inactive.
COc1ccc(S(=O)(=O)N2CCC(c3nnc(-c4ccccc4C)o3)CC2)c(OC)c1 was read as Pf Dd2 growth -12%.
Screening O=C1COCC2(CN1)CN(C(=O)c1ccc(Cl)cc1)C2 returned Pf Dd2 growth -12%[44.1 µM].
CN(C)Cc1nc(C(=O)N2CCCn3nc(CO)cc3C2)cs1 was read as Pf Dd2 growth -8%.
`CC(C)c1ccc(S(=O)(=O)c2nnn3c2nc(N2CCN(C)CC2)c2sccc23)cc1` gave Pf Dd2 growth inactive.
`COc1cc2ncc(C(=O)c3ccc(C)cc3)c(N3CCCCC3)c2cc1OC` gave Pf Dd2 growth -12%.
Cn1ncc(C(=O)N2CCN(c3ccccc3)CC2)c1C1CCN(C(=O)OC(C)(C)C)CC1 was read as Pf Dd2 growth inactive.
CN(CC1CCOC1)C(=O)Nc1cccc(Br)c1 (stereo not drawn) was read as Pf Dd2 growth inactive.
COc1ccc(N2CCN(C(=O)CSc3n[nH]c(-c4ccccc4)n3)CC2)cc1 was read as Pf Dd2 growth 6%.
`COCC(=O)N[C@H]1C[C@@H](CO)N(Cc2ccccc2Br)C1` gave Pf Dd2 growth 6%.
`CCOc1ccccc1C1NC(=O)N(CC(=O)NCc2ccc(C)cc2)C2=C1C(=O)OC2` (stereo not drawn) gave Pf Dd2 growth inactive.
`COc1ccc(C(=O)Nc2ncc(-c3ccc(OC)nc3)c3c2OCC3)cc1` gave Pf Dd2 growth -15%[44.1 µM].
Screening Cc1cnc(C(=O)N[C@@H]2CCC[C@@H]2C(=O)NCCc2ccc(Cl)cc2)cn1 returned Pf Dd2 growth inactive.
`Cc1cc(C(=O)Nc2ccc([C@H]3OCC(=O)N(Cc4cccnc4)[C@@H]3CO)cc2)c(C)o1` gave Pf Dd2 growth 16%.
CNC(=O)CCNc1c(-c2cccc(F)c2)nc2cnccn12 was read as Pf Dd2 growth inactive.
Screening O=C(c1ccc(F)cc1)n1nc(-c2ccccc2)nc1NCc1ccc(F)cc1 returned Pf Dd2 growth -14%.
Screening CN(Cc1ccc2nsnc2c1)Cc1nc(Cc2cccc(C(F)(F)F)c2)no1 returned Pf Dd2 growth -6%.
`CN1CCC(N2CC[C@H](c3nnc(-c4cccnc4)o3)C2)CC1` gave Pf Dd2 growth -5%[44.1 µM].
`COc1ccc(F)cc1-c1ccc(C=O)cc1` gave Pf Dd2 growth 3%[44.1 µM].
Screening Cc1ccc2nc(C3CCN(Cc4cccc(-c5ccsc5)c4)CC3)[nH]c(=O)c2c1 returned Pf Dd2 growth 7%.
`CC(C)(CC(=O)O)CC(=O)N1CC[C@H]2NC(=O)N(c3ccc(F)cc3)C(=O)[C@H]21` gave Pf Dd2 growth -5%[44.1 µM].
O=C(c1ccccc1Cl)N1CCC2(CC1)CCN(Cc1cccs1)c1ccccc1O2 was read as Pf Dd2 growth 10µM*.
COc1ccc(N2C(=O)C3(CCCCC3)C2C(=O)NCCCN2CCCC2=O)cc1 (stereo not drawn) was read as Pf Dd2 growth -12%.
`CC(=O)Nc1cccc(C(=O)N2CCC(n3cc(-c4nc(-c5ccccc5)no4)nn3)C2)c1` (stereo not drawn) gave Pf Dd2 growth 4.5µM*.
Screening COc1ccccc1OCc1cc(C(=O)N2CCN(c3cnccn3)CC2)n[nH]1 returned Pf Dd2 growth -22%.
For O=C1c2c(nc(CNc3ccc(OC(F)(F)F)cc3)n2Cc2ccccc2)NCCN1CCN1CCOCC1 the results were Pf Dd2 growth 5µM*.
For O=C(NC1CCCCC1)C1CN(C(=O)COc2ccc(F)cc2)CC12CCOCC2 (stereo not drawn) the results were Pf Dd2 growth -8%.
CCOc1ccccc1CNC(=O)c1cn(-c2ccc(OC)cc2)c(=O)c2ccccc12 was read as Pf Dd2 growth 8.9µM*.
`Cc1ccc(C)c(S(=O)(=O)c2cn(C)c3cc(N4CCCCC4C)c(F)cc3c2=O)c1` (stereo not drawn) gave Pf Dd2 growth 11µM*.
COc1ccccc1-c1[nH]nc2ncc(C(=O)N3CCNC(=O)C3)nc12 was read as Pf Dd2 growth -15%[44.1 µM].
`Cc1ccc(NC(=O)/C(C#N)=C\c2ccc(Cl)cc2Cl)cc1C` gave Pf Dd2 growth 8%.
CNC(=O)c1noc([C@@H]2CC(F)(F)CN2Cc2cccn2C)n1 was read as Pf Dd2 growth -2%.
`Cc1ccc(CN2C(=O)NC3(CCCN(C(=O)c4ccc(F)c(Cl)c4)C3)C2=O)cc1` (stereo not drawn) gave Pf Dd2 growth 7.1µM*.
O=C(c1ccccc1F)N1CCn2c(nnc2[C@@H]2C[C@@H](O)CN2Cc2cccnc2)C1 was read as Pf Dd2 growth 35%.
CN(C)C(=O)c1n[nH]c2c1CN(C(=O)CCc1ccccc1)CC2 was read as Pf Dd2 growth -22%.
Screening Cc1ccc(OCC(=O)N2CCCCCC2c2nc(C)no2)cc1 (stereo not drawn) returned Pf Dd2 growth -12%.
For CCc1nn(-c2ccc(OC)cc2)c(Oc2ccccc2F)c1CCC(=O)NCCOC the results were Pf Dd2 growth inactive.
For COc1cccc(C(=O)NC2CCN(c3cc(C(F)(F)F)nc(C)n3)CC2)c1OC the results were Pf Dd2 growth 11µM*.
Screening COc1ccc(-c2nn(C)c3sc(C(=O)N4CCN(c5ccccc5F)CC4)cc23)cc1OC returned Pf Dd2 growth -11%.
Screening Cc1cc(C)n(-c2nnc(Nc3ccc(C)c(C)c3)c3ccccc23)n1 returned Pf Dd2 growth -22%.
Screening O=C(c1ccccc1OCC1CCCN(CCCc2ccccc2)C1)N1CCCC1 (stereo not drawn) returned Pf Dd2 growth inactive.
`COCCOC1CCN(C(=O)COc2ccccc2)CC1` gave Pf Dd2 growth 3%.
`COc1ccccc1NC(=O)Cn1nc2c(cc1=O)CCCC2` gave Pf Dd2 growth -12%.
For COCCN1CCC(CN(Cc2ccncc2)C(=O)c2ccc(=O)n(C)n2)CC1 the results were Pf Dd2 growth 1%.
COc1ccc(C2(C(=O)N3CCC(n4cc(-c5nc(C)no5)nn4)CC3)CC2)cc1 was read as Pf Dd2 growth 3.2µM*.
